DT40 TDP1 CPT – growth inhibition of DT40 Tdp1-/-;hTDP1 cells with camptothecin (screen for TDP1 inhibitors); chicken DT40 Tdp1-/-;hTDP1 cells + 20 nM CPT, ATP luminescence, 48 h; Potency, µM (top dose mostly 46.2 µM), for inactives: top-dose activity change, negative = growth inhibition, hits mostly inhibitors; 420,000 tested, 12% active; AID 686979; note: potency is the fitted concentration of half-maximal effect; nearly all actives have a fitted effect of over 55% in size
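Chicken DT40 Tdp1-/- cells stably complemented with human TDP1 were seeded at 400 cells/well in medium containing 20 nM camptothecin, exposed to pin-transferred compounds, and grown at 37 °C for at least 48 hr. Viability was read as ATP luminescence.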
12-LOX inh – ALOX12 (human) lipoxygenase inhibition; P18054; purified 12hLO, xylenol orange hydroperoxide absorbance; 580,000 tested, 1.1% active; Potency, µM (highest dose often 108 µM), for the others: top-dose activity change, negative = inhibition, actives largely listed as inhibitors; note: potency is the fitted concentration of half-maximal effect
Target sequence (P18054 whole entry, looked up): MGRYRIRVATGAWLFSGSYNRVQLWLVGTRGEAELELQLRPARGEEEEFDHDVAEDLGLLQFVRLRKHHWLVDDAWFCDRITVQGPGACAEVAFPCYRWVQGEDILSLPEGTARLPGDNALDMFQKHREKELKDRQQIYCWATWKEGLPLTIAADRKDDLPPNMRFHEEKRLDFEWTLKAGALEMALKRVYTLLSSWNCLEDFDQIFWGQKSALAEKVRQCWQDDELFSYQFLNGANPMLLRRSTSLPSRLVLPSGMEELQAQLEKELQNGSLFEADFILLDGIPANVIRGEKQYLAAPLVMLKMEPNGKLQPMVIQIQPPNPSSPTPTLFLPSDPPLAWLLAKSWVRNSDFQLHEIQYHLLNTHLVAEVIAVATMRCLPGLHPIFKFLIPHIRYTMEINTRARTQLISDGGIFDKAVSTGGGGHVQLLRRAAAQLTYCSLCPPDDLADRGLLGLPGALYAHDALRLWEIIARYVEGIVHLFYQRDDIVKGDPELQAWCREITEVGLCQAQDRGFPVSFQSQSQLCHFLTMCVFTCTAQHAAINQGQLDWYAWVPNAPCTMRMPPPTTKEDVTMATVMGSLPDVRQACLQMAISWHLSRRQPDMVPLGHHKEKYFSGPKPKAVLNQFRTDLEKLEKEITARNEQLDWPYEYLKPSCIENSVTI
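Purified human 12hLO (150 nM final) in 25 mM Hepes, 0.01% Triton X-100, pH 7.0 was preincubated 15 min at room temperature with compound. Then 40 uM arachidonic acid was added, 30 min. Hydroperoxide was read by Fe-XO absorbance ratio 573/405 nm.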
IL1B secr inh – inhibitors of inflammasome signaling (IL-1 beta secretion). THP-1 LPS/ATP IL-1B secretion, AlphaLISA, 16 h; hits give low values. activity change, % at 57.5 µM. 360,000 tested, 4.7% active. AID 743279; in the data active = activity change below about -50%; inconclusive = mostly about -30% to -49%
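THP-1 cells pretreated 1 hr with compounds (up to 57.5 uM final), then stimulated with LPS (250 ng/mL final) plus ATP (1.25 mM final); secreted IL-1B measured by AlphaLISA after 16 hr, decreased signal indicating inhibition.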
TDP1 cell noCPT – qHTS for Inhibitors of human tyrosyl-DNA phosphodiesterase 1 (TDP1): qHTS in cells in absence of CPT; DT40 Tdp1-/- hTDP1 cells, no CPT, ATP luminescence, 48 h; Potency, µM (highest dose often 46.2 µM), without a hit: at the highest dose activity change, negative = growth inhibition, usual class: inhibitors; 420,000 tested, 15% active; note: potency is the fitted concentration of half-maximal effect; nearly all actives have a fitted effect of over 55% in size
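Seeded 400 DT40-hTDP1 cells/well (vehicle DMSO, no 20 nM CPT); pinned compounds; ≥48 hr at 37 °C; CellTiter-Glo luminescence as viability measure.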
HT1080 IDH1KD tx – toxicity to HT-1080 IDH1 knockdown cells (counter line). Potency, µM (series often up to 46.1 µM), for inactives: top-dose activity, negative = toxicity, hits mostly cytotoxic. HT-1080 IDH1 knockdown viability, ATP luminescence, 48 h. AID 686971. 360,000 tested, 2% active;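 note: potency is the fitted concentration of half-maximal effect; 0% = DMSO wells and -100% = cell-free medium wells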
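IDH1KD HT-1080 cells, 750/well, RPMI + 5% FBS; compound pinned after 2 h settling; 48 h, 37 °C; CellTiter-Glo luminescence; % activity normalised to DMSO and no-cell wells; curves fitted, classed by r2 and efficacy.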
HT1080-NT tox – kills 2HG-producing HT-1080-NT fibrosarcoma cells | Potency, µM (highest dose often 46.1 µM), without a hit: at the highest dose activity, negative = less viability, most hits filed as cytotoxic | HT-1080-NT fibrosarcoma viability, CellTiter-Glo ATP luminescence, 48 h | 360,000 tested, 1.6% active | AID 686970;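 note: NT is the 2HG producing partner of a matched IDH1 knockdown line; potency is the fitted concentration of half-maximal effect; 0% = DMSO-treated cells and -100% = media-only wells without cells; nearly all actives have a fitted effect of over 55% in size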
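Viability of the 2HG-overproducing fibrosarcoma line after 48 hours of compound exposure at 37 degrees C was determined by luminescence with CellTiter-Glo, and concentration-effect curves were then fitted and categorized.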
An asterisk follows results filed as active; i = inactive; ? = inconclusive; . = no result given; ! = not confirmed by another sample; [ ] = remark or other dose. The sample as a whole holds a higher share of hits than the screen did. Unless noted, calls come from the whole dose curve; as a rule, active = well fitted curve in the direction sought with a large enough effect; inconclusive = small, poorly fitted or top-dose-only effect, or another doubt; inactive = no such curve, though single readings can be large; an effect the other way counts as inactive or inconclusive. Unless noted, % is set by controls: 0 for no effect and ±100 for the full control effect.

SMILES	DT40 TDP1 CPT	12-LOX inh	IL1B secr inh	TDP1 cell noCPT	HT1080 IDH1KD tx	HT1080-NT tox
Oc1ccccc1-c1nc(Oc2ccccc2)c2ccccc2n1	.	-3.6%	.	.	.	.
COc1ccc(-n2ccc3ccccc32)cc1	-15.4%	-13.4%	35.0	-22.9%	12.0%	8.4%
COc1ccc(CNC(=O)CSc2nc(-c3cccs3)nc3ccccc23)cc1	.	3.5%	.	.	.	.
O=S(=O)(NCc1cccnc1)c1ccc2ccccc2c1	?	16.6%	-0.5	20.6µM*	-6.5%	-10.6%
Cc1ccc(S(=O)(=O)NCc2ccc3c(c2)OCO3)cc1C	-3.4%	-7.1%	-2.1	?	-1.6%	-1.0%
COC(=O)C1=CN(CC(=O)Nc2ccccc2OC)S(=O)(=O)N=C1C	.	0.9%	.	.	.	.
O=C(N/N=C/c1coc2ccccc2c1=O)c1ccccc1Br	-28.0%	10.7%	-3.1	-20.6%	-1.2%	-1.2%
COc1ccc(Br)cc1CN(C)C(C)C(=O)Nc1cc([N+](=O)[O-])ccc1OC (stereo not given)	?	-1.9%	33.4	23.1µM*	-2.0%	-4.6%
Cc1cccc(/C=C/C(=O)c2cc3ccccc3o2)c1	.	-0.6%	.	.	.	.
COc1ccccc1[C@@]1(C)ON(c2ccccc2C(F)(F)F)C1=O	?	4.2%	-94.3*	?	-20.2%	-21.9%
O=C(NCC1CCCO1)c1cnn2c1NC(c1ccccc1)CC2C(F)(F)F (stereo not given)	-9.5%	4.8%	-6.4	-13.5%	7.1%	4.9%
Cc1cccc(N/N=C(\C#N)S(=O)(=O)C(C)(C)C)c1	3.8%	?	21.1	?	-2.4%	-5.7%
O=C1CCn2nnc(CNc3ccc(OC(F)(F)F)cc3)c2CN1Cc1ccccc1	.	0.3%[176 µM]	.	.	.	.
COc1ccc([N+](=O)[O-])cc1N(CC(O)CN(C)C)S(=O)(=O)c1ccc(C)cc1 (stereo not given)	-1.5%	1.6%	4.3	-10.2%	3.0%	-11.2%
COc1ccccc1-c1cc(C(=O)N/N=C/c2ccoc2)c2ccccc2n1	?	0.0%	28.4	7.31µM*	-0.1%	-9.5%
COc1ccccc1N1CCN(C(=O)c2oc3ccc(F)cc3c2C)CC1	20.6µM*	-11.4%	32.8	16.4µM*	-29.1%	-11.0%
O=C(NCc1ccco1)C1CCCN1C(=O)Nc1ccc(Cl)cc1 (stereo not given)	?	0.4%	-9.7	16.4µM*	1.6%	1.1%
Cc1ccc(N2CCN(C(=O)C(=O)c3cccc([N+](=O)[O-])c3)CC2)cc1	?	-17.4%	-2.7	?	9.8%	19.5%
Cc1cccc(C)c1OCc1cc(C(=O)N(Cc2nccn2C)C(C)C)no1	14.6µM*	2.8%	5.7	10.3µM*	-6.7%	1.9%
CSC(=O)CC(=O)NC(=O)c1ccccc1	-5.2%	-23.5%	0.0	-3.5%	-0.4%	7.1%
Cc1ccc(NCc2nnc(SCc3ccc(C#N)cc3)n2Cc2ccco2)c(C)c1	?	?	-8.0	23.1µM*	-17.3%	-9.8%
Cc1c(C(=O)N(C)c2ccc(Cl)cc2)cnn1-c1ccccc1	?	5.5%	-11.1	4.61µM*	0.4%	-5.3%
CCOc1ccc(-c2oc3ccccc3c(=O)c2O)cc1OCC	?	-20.1%	.	?	.	.
O=C(NC1CCN(c2cn[nH]c(=O)c2)CC1)C1CCC1	.	15.3%	.	.	.	.
COc1ccc(CN(C)C(=O)Cc2ccc(S(=O)(=O)N3CCOCC3)s2)cc1OC	-3.5%	13.6%	-15.9	?	-4.7%	-8.6%
SMILES	DT40 TDP1 CPT	12-LOX inh	IL1B secr inh	TDP1 cell noCPT	HT1080 IDH1KD tx	HT1080-NT tox
Cc1ccn(CC(=O)NC2CC(C)(C)Cc3c2cnn3-c2ccc(F)cc2)n1 (stereo not given)	1.2%	-7.6%	i	5.8%	0.5%	10.4%
O=Cc1ccccc1OCc1ccc2c(c1)OCO2	5.17µM*	19.8%	32.8	2.91µM*	?	?
COc1ccc(CCN2C(=O)N(c3ccc(C)cc3)C(=O)C2CC(=O)Nc2ccc(OC)cc2)cc1 (stereo not given)	20.6µM*	-21.8%	.	?	.	.
CCc1c(C)nc2ncnn2c1N1CCCC(C(=O)Nc2ccc(NC(C)=O)cc2)C1 (stereo not given)	5.8%	479.0%	-10.3	5.6%	-1.6%	-2.8%
CCOC(=O)CSc1nc2ccc(Nc3nc(N4CCOCC4)nc(N4CCOCC4)n3)cc2s1	?	-13.1%	17.1	20.6µM*	?	2.9%
CC(=O)NC1=NN(C(C)=O)C(C)(c2ccc(Br)cc2)S1 (stereo not given)	-20.4%	1.0%	45.2	?	18.4µM*	?
Cn1c(Cn2cccn2)nnc1C1CC(Nc2ncnc3sccc23)C1 (stereo not given)	.	10.6%	.	.	.	.
Cc1ccc(C)c(CN2C(=O)c3ccccc3S(=O)(=O)c3ccc(C(=O)N4CCN(Cc5ccccc5)CC4)cc32)c1	6.51µM*	-1.6%	.	6.51µM*	.	.
COc1cc(C(=O)NCC(c2cccs2)N2CCc3ccccc32)cc(OC)c1OC (stereo not given)	?	-4.4%	?	20.6µM*	-14.6%	-17.0%
NS(=O)(=O)c1ccc(CCNc2ncnc3c2cnn3-c2ccccc2)cc1	.	5.5%	.	.	.	.
Cn1cc(C2=C(c3ccc(Cl)cc3Cl)C(=O)NC2=O)c2ccccc21	?	-8.1%	-1.3	11.2µM*!	-27.4%	2.9%
COc1ccc(-n2c(C)cc(C(=O)Cn3nnc4ccccc4c3=O)c2C)cc1	20.6µM*	9.2%	0.0	20.6µM*	?	?
CCN1CCCC1CNC(=O)c1cc(N)ccc1OC (stereo not given)	-4.8%	-97.7%	-25.2	-1.4%	8.3%	2.1%
COc1ccc(Cl)cc1-c1ccc2c(n1)CN(CCOc1ccccc1)C(=O)CO2	.	-15.2%[176 µM]	.	.	.	.
FC(F)(F)c1cnc(NNC(=S)Nc2cccnc2)c(Cl)c1	?	-25.9%	41.2	20.6µM*	-28.4%	-15.0%
CCCCC/C=C\C\C=C/C=C/C=C/[C@@H](SC[C@H](N)C(=O)O)[C@@H](O)CCCC(=O)O	11.6%[0.628 µM]	5.4%[2.23 µM]	.	18.8%[0.628 µM]	.	.
